Results on 43 sequences are retold here after paper PMC7819943, “Rice protein-binding microarrays: a tool to detect cis-acting elements near promoter regions in rice”.

In all, about 68,000 sequences were measured (“fluorescence intensity (a.u.)”: median about 9,100, highest 2% from about 16,000 on). The full list was thinned out, with the highest values kept by preference.

OsWRKY34, sequence (Q0JBA9 entry or part of it): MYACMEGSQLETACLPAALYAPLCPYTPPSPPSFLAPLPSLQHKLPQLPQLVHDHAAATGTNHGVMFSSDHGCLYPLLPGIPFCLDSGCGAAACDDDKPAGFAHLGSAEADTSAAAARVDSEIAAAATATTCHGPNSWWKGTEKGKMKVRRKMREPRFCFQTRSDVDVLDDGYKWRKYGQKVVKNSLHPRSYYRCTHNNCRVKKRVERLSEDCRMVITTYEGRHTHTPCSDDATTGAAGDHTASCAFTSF

In the experiment the target is OsWRKY34 (Oryza sativa, UniProt Q0JBA9 1-250). Description: protein-binding microarray (RPBM); PBS, 2% BSA, 51.3 ng/ul salmon testes DNA, 50 uM zinc acetate, 200 nM TF, 25 C, 1 h; high values mean tight binding. As to conditions: protein: recombinant; tags: N-terminal polyhistidine and DsRed monomer fusion (pET32a); label: CyDye5-dUTP incorporated in the synthesized complementary strand; 3' TTTTT single-stranded linker to array surface; dsDNA, one strand shown. The essentials:
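Using Ni–NTA, transcription factors fused N-terminally to polyhistidine and DsRed were purified after expression in E. coli BL21-CodonPlus. These were incubated at 200 nM with a blocked, double-stranded custom Agilent array for 1 h at 25 °C in a buffer containing 50 µM zinc acetate, and the array was washed. The binding signal is per-feature fluorescence intensity (arbitrary units) on an Axon 4000B scanner.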
For “TGTAAGTCATTCCACCATTTCCCACATTCATATTGATGCCCGGAGTCACCTAGTGCAG”, the binding signal was 8890 fluorescence intensity (a.u.).
The same measure for “CTTTTCCCCGCGGCCATCCCCGTCGCCCCACCGCCGCCGCCGGAGTCACCTAGTGCAG”: 11200 fluorescence intensity (a.u.); for “CCAAAAACCTCTACTCTTCCGCGTCTTGGAAAATTCTTCTCGGAGTCACCTAGTGCAG”: 9300 fluorescence intensity (a.u.); for “GTGGCAATGCAAACTCGTCTTGGAACCCACTGCTTTGCCTCGGAGTCACCTAGTGCAG”: 8192 fluorescence intensity (a.u.).
Turning to “AGAGCTTAATTTGGTATGTGTGTGTATATATATATATATACGGAGTCACCTAGTGCAG”, the binding signal is 8150 fluorescence intensity (a.u.).
As to “GAGAGGATGGAGGTGGATGAGGGAGAGGGGCGGGAGACCGCGGAGTCACCTAGTGCAG”, the binding signal was 9460 fluorescence intensity (a.u.).
As for “CTCTGTGTTGTTTTTGGCATGTGTTTGATATTTGGAGTTCCGGAGTCACCTAGTGCAG”, the binding signal was 16600 fluorescence intensity (a.u.).
The same measure for “ATTGTTATGTTCCTTTGTTTTCTTATAAATATAATTTAATCGGAGTCACCTAGTGCAG”: 9560 fluorescence intensity (a.u.); for “GCTGCTCGGATTTGATTGATTGATTGATTGGCGGGTGGTCCGGAGTCACCTAGTGCAG”: 8590 fluorescence intensity (a.u.).
With “GTTCTGGTTGGGATCGATTTCTTCTTCCCCTTTGTTGCTTCGGAGTCACCTAGTGCAG”, the binding signal is 9700 fluorescence intensity (a.u.).
As for “ATTTTAATATTTGACGCCGTTGACTTTTTGTATGTTTGACCGGAGTCACCTAGTGCAG”, the binding signal was 42500 fluorescence intensity (a.u.).
As for “TGACTTTTTAGTACGTGTTTGATCATTCGTCTTATTCAAACGGAGTCACCTAGTGCAG”, the figure is 10800 fluorescence intensity (a.u.); as for “ATTCTCAAAATCGAATTTGTTTTTATATTTCCCTTACTGTCGGAGTCACCTAGTGCAG”, 14700 fluorescence intensity (a.u.).
Take “TGGCGCGTGGGAGGGTCAGCCTAGGGCGTCGGAGGGGCGGCGGAGTCACCTAGTGCAG”: the binding signal is 13400 fluorescence intensity (a.u.).
The same measure for “GCATCCTTTTCATTGGCCTTTGCGTGTAATTTGGGGCATGCGGAGTCACCTAGTGCAG”: 9230 fluorescence intensity (a.u.); for “TAATACACTAGCCCCAATGTTTGTTTGCCTAATCTACTCTCGGAGTCACCTAGTGCAG”: 9080 fluorescence intensity (a.u.).
Take “CTCTGTTGGTTTCTTGCGGTTTTGATTATTTGTTTGTGGTCGGAGTCACCTAGTGCAG”: the binding signal was 11900 fluorescence intensity (a.u.).
In the case of “GGGCCTAGTTTTTCCAGGTAAAGTTGACCAAAAGTCTTCACGGAGTCACCTAGTGCAG”, the binding signal was 8890 fluorescence intensity (a.u.).
As to “ATCATCCCATCCCATCTCATCCGTCCATCCGCCAACTCATCGGAGTCACCTAGTGCAG”, the binding signal is 12300 fluorescence intensity (a.u.).
In the case of “AGCGCGTCGCTTTCTTTCTTTCTTTCAGTTTTTTTTTTCCCGGAGTCACCTAGTGCAG”, the binding signal was 10500 fluorescence intensity (a.u.).
With “CTCCTCATCCTCATCGTCGCCGCCGCCCACGTCGTCTCGCCGGAGTCACCTAGTGCAG”, the binding signal was 9110 fluorescence intensity (a.u.).
Regarding “TAGTCAAACGTTGAAAAAAAAAGTCAACGGCGTCACACATCGGAGTCACCTAGTGCAG”, the binding signal is 20900 fluorescence intensity (a.u.).
As for “AATTGACTTTTTTATGCTAATTTTCCCTCTAATTACTTGTCGGAGTCACCTAGTGCAG”, the figure is 18400 fluorescence intensity (a.u.).
For the sequence “TACTCCCTCCGTTTTTTAATAGATGACGCCGTTGACTTTTCGGAGTCACCTAGTGCAG”, the binding signal was 16100 fluorescence intensity (a.u.).
For the sequence “CTTCGTGTTCGTCGTGGTCTCTTGTTTCTTCTTCTTCTTCCGGAGTCACCTAGTGCAG”, the binding signal was 22000 fluorescence intensity (a.u.).
As to “ACGCCGTTGACTTTTTAAAATATGTTTGACCGTTTATCTTCGGAGTCACCTAGTGCAG”, the binding signal was 45700 fluorescence intensity (a.u.).
For “TGGGATGTATTTGAGTTGTGATGCATTTCTTTTAGGATTTCGGAGTCACCTAGTGCAG”, the binding signal was 8310 fluorescence intensity (a.u.).
Take “TTCAAAATGTTTGACACCGTTGACTTTTTAACACATGATCCGGAGTCACCTAGTGCAG”: the binding signal is 32400 fluorescence intensity (a.u.).
Turning to “TCTGTTGTGCTCTTTCGTGTGATAGATCGATTTTTTGATTCGGAGTCACCTAGTGCAG”, the binding signal is 10600 fluorescence intensity (a.u.).
For “GCGTCTGGGGCCTCGGGCGGCGCGCGCGGGGAGGGGCGTGCGGAGTCACCTAGTGCAG”, the binding signal is 10500 fluorescence intensity (a.u.).
Take “TAGGTGTGGTGTGTGGAGAAGCGGTGGACCGACCGACGACCGGAGTCACCTAGTGCAG”: the binding signal was 8450 fluorescence intensity (a.u.).
Consider “AATTCGTACTTTTTCCTTTGTGTTTTGTCTATCTTAAATTCGGAGTCACCTAGTGCAG”, for which the binding signal is 14300 fluorescence intensity (a.u.).
As for “CAAATTTGGTATTTCTCTCTGCTCACTCCATCCCTCAACTCGGAGTCACCTAGTGCAG”, the figure is 8830 fluorescence intensity (a.u.).
As to “GATGCGGGTGAGGTGCCGCGCTGTGGGGAGAGAGGGTGGGCGGAGTCACCTAGTGCAG”, the binding signal was 8560 fluorescence intensity (a.u.).
On to “ATCCATCTTCTTCTTCTTTCTTTCTTTTCTTCCTCTTCTTCGGAGTCACCTAGTGCAG”, for which the binding signal is 10400 fluorescence intensity (a.u.).
In the case of “CGCCGTTTAGTTTTTACTAACGTTTGACCATTTTTCTTATCGGAGTCACCTAGTGCAG”, the binding signal is 11700 fluorescence intensity (a.u.).
For the sequence “GGGGTTTTTCTTATGTTAGTATATGTGTGGGATGTGTGAACGGAGTCACCTAGTGCAG”, the binding signal is 16800 fluorescence intensity (a.u.).
For the sequence “CTCCATCCTAAAATGTTTGACGCCGTTGACTTTTTTAAATCGGAGTCACCTAGTGCAG”, the binding signal was 24500 fluorescence intensity (a.u.).
As for “TCCAATCTGTGCTGCCTTTATATTAGTTCCACCAAGAAGACGGAGTCACCTAGTGCAG”, the figure is 9380 fluorescence intensity (a.u.); as for “GTCGTTGACTTTTTAACCACAACGTTTGACCATTCGTCTTCGGAGTCACCTAGTGCAG”, 21800 fluorescence intensity (a.u.).
Take “AATACTCCTCTACTCATATTAGTACAATATCACAAACTTACGGAGTCACCTAGTGCAG”: the binding signal is 8250 fluorescence intensity (a.u.).
As for “CTCTCTCCTACTGTAGGCCACCACCACCGCGACCGCACGACGGAGTCACCTAGTGCAG”, the figure is 9340 fluorescence intensity (a.u.).
For the sequence “CTTTTGGTCTTCCCTTTCTTTTCTTCTTCTTCTTCTTCTTCGGAGTCACCTAGTGCAG”, the binding signal is 10400 fluorescence intensity (a.u.).
